According to PubChem BioAssay AID624354 (Sanford-Burnham Center for Chemical Genomics, 2012):
Values joined by “and” are separate entries in the source; they are usually repeats but may differ in a detail not shown here. Equal values may be shown once. About 3,800 (1.1%) of roughly 360,000 compounds were called active.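 Rule for the calls: active = compounds causing at least 50% loss of cell viability in the single-dose screen, relative to plate controls; inactive = the rest.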 Shown is part of a subset that was picked to be rich in actives.

Assay: viability loss with TRAIL in NB7+C8 cells, primary screen, TRAIL sensitizer project, cell-based, ATPlite luminescence (AID 624354)
Details: at 10 µM, stronger effect = higher value
For `CCCCCCCCCCCCn1ccc(=N)cc1`, the inhibition (viability loss, TRAIL sensitization) was 62.5% (active). With `C=C(C)C1(CCCC)C(=O)NC(=S)NC1=O` the inhibition (viability loss, TRAIL sensitization) was 6.23% (inactive). In the case of `CCC(=O)c1ccc(OCC(=O)N2CCN(CC(=O)Nc3ccc(C)cc3)CC2)cc1`, the inhibition (viability loss, TRAIL sensitization) is reported as 1.16% (inactive). With `CC(C)Nc1nc(Cl)nc(NC(C)C)n1` the inhibition (viability loss, TRAIL sensitization) was -4.77% (inactive). With `CCN1CCN(Cc2cc(OC)c3c(c2)OCO3)CC1` the inhibition (viability loss, TRAIL sensitization) was 3.55% (inactive). For `C=CCN1C(=O)NC(=O)/C(=C/c2ccc(OCC(=O)Nc3ccc(C)cc3)cc2)C1=O`, the inhibition (viability loss, TRAIL sensitization) was 6.1% (inactive). In the case of `COc1ccccc1N1CCN(C(CNC(=O)Oc2ccccc2)c2cccnc2)CC1` (stereo not given), the inhibition (viability loss, TRAIL sensitization) is reported as -5.13% (inactive). With `CCC1(CC(C)c2ccccc2)C(=O)NC(=O)NC1=O` (stereo not given) the inhibition (viability loss, TRAIL sensitization) was -15.1% (inactive). For `Nc1ccc(Cc2ccc(N)c(Cl)c2)cc1Cl`, the inhibition (viability loss, TRAIL sensitization) was 2.29% (inactive). For `CN1C2C=C(N(C(=O)c3ccc(Cl)cc3)c3ccccc3)CC1CC2` (stereo not given), the inhibition (viability loss, TRAIL sensitization) was -8.37% (inactive). With `CCC(=O)CC(c1ccc([N+](=O)[O-])cc1)c1c(O)c2ccccc2oc1=O` (stereo not given) the inhibition (viability loss, TRAIL sensitization) was 4.29% (inactive). In the case of `O=c1[nH]c(CN2CC=C(c3ccccc3)CC2)nc2scc(-c3cccs3)c12`, the inhibition (viability loss, TRAIL sensitization) is reported as -10.4% (inactive). In the case of `C/C(=N/O)c1ccc2ccc3ccccc3c2c1`, the inhibition (viability loss, TRAIL sensitization) is reported as 0.44% (inactive). For `Cc1cc2ccccn2c1C(C[N+](=O)[O-])c1c(F)cccc1Cl` (stereo not given), the inhibition (viability loss, TRAIL sensitization) was -0.261% (inactive). In the case of `CN1CCc2cc3c(cc2[C@H]1[C@@H]1OC(=O)c2c1ccc1c2OCO1)OCO3`, the inhibition (viability loss, TRAIL sensitization) is reported as -20.1% (inactive). With `CC1CNCCN1c1ccc(Cl)cc1` (stereo not given) the inhibition (viability loss, TRAIL sensitization) was -10.4% (inactive). In the case of `Cc1ccc(Cn2c(C)c3cnn(CC(=O)N4CCC5(CC4)OCCO5)c(=O)c3c2C)cc1`, the inhibition (viability loss, TRAIL sensitization) is reported as 2.81% (inactive). In the case of `O=Cc1cn(Cc2ccc(F)cc2Cl)c2ccccc12`, the inhibition (viability loss, TRAIL sensitization) is reported as 17.7% (inactive). In the case of `C[C@]12CC[C@H](O)C[C@H]1CC[C@@H]1C2CC[C@]2(C)[C@@H](C3=CC(=O)OC3)[C@@H](O)C[C@]12O` (stereo not given in full), the inhibition (viability loss, TRAIL sensitization) is reported as 48.7% (inactive). With `COC1C(O)C(C)OC(OC2CCC3(C=O)C(CCC4C3CCC3(C)C(C5=CC(=O)OC5)CCC43O)C2)C1O` (stereo not given) the inhibition (viability loss, TRAIL sensitization) was 74.4% (active). With `CCOc1ccc(-c2cc(C)[n+](CCN(CC)CC)c(-c3ccc(OCC)cc3)c2)cc1` the inhibition (viability loss, TRAIL sensitization) was 64.8% (active). In the case of `O=C(O)C1CSC(c2cccnc2)N1` (stereo not given), the inhibition (viability loss, TRAIL sensitization) is reported as -7.34% (inactive). In the case of `OC(Cn1c2ccccc2c2ccccc21)C[n+]1ccccc1` (stereo not given), the inhibition (viability loss, TRAIL sensitization) is reported as -9.29% (inactive). With `CCC/C(=N\O)c1c[nH]c2ccccc12` the inhibition (viability loss, TRAIL sensitization) was -8.01% (inactive). With `CNC(=O)O/N=C(\N)Cc1csc2ccccc12` the inhibition (viability loss, TRAIL sensitization) was -3.67% (inactive). With `CN(C)C(=O)Oc1cc(OC(=O)N(C)C)cc(C(O)CNC(C)(C)C)c1` (stereo not given) the inhibition (viability loss, TRAIL sensitization) was -5.27% (inactive) and 5.89% (inactive). For `C=Cn1ccnc1P(=S)(c1cc(N(CC)CC)ns1)c1nccn1C=C`, the inhibition (viability loss, TRAIL sensitization) was -19.8% (inactive). For `COc1ccc(-n2c(O)c(C(C)=Nc3ccc4c(c3)CCC4)c(=O)[nH]c2=O)cc1`, the inhibition (viability loss, TRAIL sensitization) was 7.82% (inactive). For `CCOC(=O)[C@]12Cc3cc(OC)ccc3[C@H]1N(C(C)C)C(=O)c1ccccc12`, the inhibition (viability loss, TRAIL sensitization) was 39.4% (inactive). For `CNC(=O)O/N=C(\N)Cc1csc2ccc(Cl)cc12`, the inhibition (viability loss, TRAIL sensitization) was 70.7% (active). With `COc1cccc(-c2nc3ccc(N4CCN(C)CC4)cc3[nH]2)c1` the inhibition (viability loss, TRAIL sensitization) was 86.3% (active). In the case of `CCOC(=O)[C@]12Cc3ccccc3[C@H]1N(C1CCCCC1)C(=O)c1cc(OC)ccc12`, the inhibition (viability loss, TRAIL sensitization) is reported as 79.1% (active). For `COc1ccccc1CN1CCN(C(=O)Cc2ccccc2)CC1`, the inhibition (viability loss, TRAIL sensitization) was -10.1% (inactive). In the case of `CC(=O)OC1C2(CC3N4C(=O)C5(CO)SSC4(CC31O)C(=O)N5C)OC(C)C(C)(C)C2=O` (stereo not given), the inhibition (viability loss, TRAIL sensitization) is reported as 84.2% (active). For `Cc1ncoc1C(=O)NCC1=C(c2cccc3ccccc23)C[C@@H]2CC[C@H]1N2Cc1ccco1`, the inhibition (viability loss, TRAIL sensitization) was 14.8% (inactive).
